Test results taken from PubChem BioAssay AID588590 (National Center for Advancing Translational Sciences (NCATS), 2011).
In all, about 390,000 compounds went through this assay and about 4,000 (1%) were called active. About 7% were inconclusive and are not listed. The sample as a whole holds a higher share of actives than the screen did. Unmarked numbers belong to inactive results. Calls come from the whole dose curve; as a rule, active = well fitted inhibition curve with a large enough effect; inconclusive = small, poorly fitted or top-dose-only effect, or another doubt; inactive = no such curve, though single readings can be large or run the other way.

Target: DNA polymerase iota (Homo sapiens) (UniProt Q9UNA4)
Experiment: qHTS for Inhibitors of Polymerase Iota
Conditions: Pol iota fluorescent replication assay, 10 min; series mostly up to 115 µM; activity, negative = inhibition: at the top concentration
How it was run: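 Fluorescent replication assay read twice, at 0 min and 10 min after adding 50 nM (final) substrate. Enzyme (10 nM) and compounds were first incubated 15 min at room temperature; enzyme-free buffer wells were negative controls.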
Potency is the fitted concentration of half-maximal effect.

DNA polymerase iota (Homo sapiens), sequence (Q9UNA4 whole entry, looked up): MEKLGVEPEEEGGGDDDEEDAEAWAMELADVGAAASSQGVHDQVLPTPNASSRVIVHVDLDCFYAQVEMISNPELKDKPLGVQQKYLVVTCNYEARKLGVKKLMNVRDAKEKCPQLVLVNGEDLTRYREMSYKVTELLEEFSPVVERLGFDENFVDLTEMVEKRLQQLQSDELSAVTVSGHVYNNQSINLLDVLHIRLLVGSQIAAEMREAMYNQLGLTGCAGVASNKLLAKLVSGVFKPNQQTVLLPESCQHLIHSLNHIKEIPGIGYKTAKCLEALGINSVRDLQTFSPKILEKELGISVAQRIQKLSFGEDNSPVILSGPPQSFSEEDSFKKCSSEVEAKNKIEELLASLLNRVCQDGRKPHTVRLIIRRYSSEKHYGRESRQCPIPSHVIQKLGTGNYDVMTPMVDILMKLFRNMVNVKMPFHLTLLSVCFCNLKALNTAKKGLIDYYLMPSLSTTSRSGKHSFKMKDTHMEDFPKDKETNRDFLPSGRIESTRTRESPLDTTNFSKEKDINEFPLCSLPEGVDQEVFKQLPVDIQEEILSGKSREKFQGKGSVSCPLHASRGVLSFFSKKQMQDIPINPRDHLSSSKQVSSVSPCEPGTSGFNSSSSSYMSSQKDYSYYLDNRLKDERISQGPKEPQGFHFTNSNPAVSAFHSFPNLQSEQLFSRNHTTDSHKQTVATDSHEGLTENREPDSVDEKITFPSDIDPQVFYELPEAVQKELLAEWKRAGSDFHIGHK

Row | Structure (SMILES) | activity, negative = inhibition | Potency
1 | SCc1nc2ccc(Cl)cc2[nH]1 | 37.3% | 
2 | CCOC(=O)C1CCCN(C(=O)Cn2ncc3c(C)n(Cc4ccc(F)cc4)c(C)c3c2=O)C1 (stereo not drawn) | 18.1% | 
3 | CN(Cc1ccccc1)C(=O)c1cn(C)c2ccc(S(=O)(=O)N(C)C3CCCCC3)cc2c1=O | 29.5% | 
4 | O=C(COc1ccccc1F)OCc1cc(=O)n2nc(C3CCCCC3)sc2n1 | 10.5% | 
5 | Cc1cccc(-n2c(SCC(N)=O)nc3c(oc4ccccc43)c2=O)c1 | 36.3% | 
6 | CC(Nc1ccc(-c2nc(-c3ccco3)no2)cc1[N+](=O)[O-])c1ccccc1 (stereo not drawn) |  | 70.8 µM (active)
7 | O=C1CC(c2ccccc2)CC2=C1C(c1ccco1)n1nc(C(F)(F)F)nc1N2 (stereo not drawn) | 36.4% | 
8 | COc1ccc2[nH]c(C(=O)N/N=C/c3cc(OC)c(OC)c(OC)c3)cc2c1 |  | 17.8 µM (active)
9 | CCOc1ccccc1CNC(=O)Nc1cn(CC(C)C)c(=O)c2ccccc12 |  | 39.8 µM (active)
10 | Cc1cc(C)c2nc(-c3ccco3)cc(C(=O)O)c2c1 |  | 11.2 µM (active)
11 | CC(C)C(=O)Nc1c2c(nn1-c1ccccc1)CSC2 | 10.4% | 
12 | COc1cc2c(cc1OC)C(C(=O)Nc1cc(C)c(OC)c(C)c1)CC(=O)N2 (stereo not drawn) | 62.9% | 
13 | Cn1cccc1/C=C1\SC(=O)N(CC(=O)Nc2ccc(F)cc2)C1=O |  | 79.4 µM (active)
14 | COc1ccc(C(=O)Nc2cccc(/C=C(/CCC(=O)O)c3nc4ccccc4s3)c2)cc1 |  | 12.6 µM (active)
15 | Cc1csc(SCC(=O)Nc2sccc2C#N)n1 |  | 22.4 µM (active)
16 | Cc1nn(C)c2c1c(C(F)(F)F)cc(=O)n2C(C)C(=O)NCc1ccc(Cl)cc1 (stereo not drawn) | -26.1% | 
17 | O=C(O)c1ccc(N/N=C/c2ccc3ncccc3c2)cc1 | -5.75% | 
18 | CC1CCN(c2ccc([N+](=O)[O-])cc2C(N)=O)CC1 | 0.643% | 
19 | CCC(C)(C)NC(=O)c1cc([N+](=O)[O-])ccc1N1CCCCC1 | 12% | 
20 | N#Cc1c(C(F)(F)F)cc(-c2cccs2)nc1N1CCCCC1 | -6.85% [at 58.9 µM] | 
21 | CC(C)(C)c1ccc(C(=O)C[N+]2(C)CCCc3ccccc32)cc1 (stereo not drawn) |  | 79.4 µM (active)
22 | CCc1ccc(NC(=O)C2CCCN2S(=O)(=O)c2ccc3nc(-c4ccccc4)[nH]c3c2)cc1 (stereo not drawn) |  | 89.1 µM (active)
23 | O=C(Nc1ccccc1C(F)(F)F)c1nc(S(=O)(=O)Cc2ccccc2F)ncc1Cl | -5.98% | 
24 | COC(=O)CN1C(=O)N/C(=C/c2ccc(OC)c(C)c2OC)C1=O | 76.4% | 
25 | CCNC(=O)Cn1nc(C)n2c(cc3c(OC)cccc32)c1=O | 2.21% | 

Row | Structure (SMILES) | activity, negative = inhibition | Potency
26 | CCOC(=O)c1c(C)[nH]c(C)c1S(=O)(=O)N1CCC(C(=O)Nc2ccc(C)c(Cl)c2)CC1 | 10.4% | 
27 | Cc1ccc2[nH]c3c(=O)n(CC(=O)NC(C)C)ncc3c2c1 | -5.61% | 
28 | COc1cc(N/C=C2\CC(=O)NC(C)=C2C#N)cc(OC)c1OC |  | 10 µM (active)
29 | COc1ccc(OC)c(-n2nnc(-c3nc(-c4cc(OC)c(OC)c(OC)c4)no3)c2C)c1 | -9.96% | 
30 | COc1cc(C(=O)NCCc2csc3nc(-c4ccccc4C)nn23)cc(OC)c1OC | -0.325% | 
31 | Cc1cccc(-c2nnc(SC(C)C(=O)Nc3ccccc3)n2C)c1 (stereo not drawn) | 3.47% | 
32 | Oc1ccc(N=Cc2sc3ccccc3c2Cl)cc1 |  | 8.91 µM (active)
33 | Cc1ccc(OCC(=O)OCc2cc(=O)n3nc(C4CC4)sc3n2)cc1C | 29.3% | 
34 | CCCCc1nn2c(=O)cc(COC(=O)c3ccccc3NC(=O)C(C)(C)C)nc2s1 | 2.84% | 
35 | COc1ccc(S(=O)(=O)Nc2cccc3cccnc23)c(N)c1 | 13.3% | 
36 | CC1(C)CC(=O)c2cc(C(=O)NCc3ccccc3)c(=O)[nH]c2C1 | -3.14% | 
37 | C=CCc1c(C)nc2cc(-c3ccccc3)[nH]n2c1=O | 20.2% | 
38 | CC1CCN(C(=O)c2ccc3c(=O)n4c(nc3c2)CCCCC4)CC1 | 2.81% | 
39 | c1ccc(-c2cc(-c3nnc4sc(-c5ccccn5)nn34)[nH]n2)cc1 |  | 25.1 µM (active)
40 | COc1cccc(NC(=O)N2CCN(C(=O)c3nsc4ccccc34)CC2)c1 | 36.9% | 
41 | Cc1ccc(Cl)cc1NC(=O)/C(C#N)=C\c1cn(Cc2ccc(F)cc2)c2ccccc12 |  | 89.1 µM (active)
42 | CCOc1cc(C(=O)NCCc2csc3nc(-c4ccc(C)cc4)nn23)cc(OCC)c1OCC | 22.5% | 
43 | COc1ccccc1CNC(=O)CS(=O)(=O)c1cccc2nsnc12 | 1.49% | 
44 | Cc1ccc(C)c(N2CCN(Cc3nnc(-c4ccccc4)o3)CC2)c1 | 20.8% | 
45 | O=C(c1cc(-c2ccc(Cl)s2)nc2ccccc12)N1CCOCC1 | 9.16% | 
46 | COc1ccc(-c2c(C)c3ccc(O)c(CN4CCN(C)CC4)c3oc2=O)cc1OC | -12.2% | 
47 | C=CCn1c(=S)[nH]c2scc(-c3ccco3)c2c1=O |  | 4.47 µM (active)
48 | CC(C)(C)OC(=O)N1CCC(c2c(C(=O)NCc3ccccn3)cnn2-c2ccc(F)cc2)CC1 | 23.8% | 
49 | CCOc1ccc(-n2nc3ccc(NC(=O)c4ccc(OC)c(Cl)c4)cc3n2)cc1 | 23.2% | 
50 | O=C(Nc1cccc(F)c1)c1cc(-c2ccco2)nc2ccccc12 |  | 50.1 µM (active)

Row | Structure (SMILES) | activity, negative = inhibition | Potency
51 | Cc1ccc(C(=O)N/C(=C\c2ccco2)C(=O)N2CCSCC2)cc1C | 21.8% | 
52 | CCC(=O)N1CCc2cc(S(=O)(=O)NC(CC(C)C)C(=O)NCCc3cccc(C)c3)ccc21 (stereo not drawn) | -4.86% | 
53 | O=C(CN1CCN(S(=O)(=O)c2cc(Cl)ccc2Cl)CC1)c1ccc(O)c(O)c1 |  | 10 µM (active)
54 | Cc1nn(-c2ccc(F)cc2)c(Cl)c1/C=C(/CCC(=O)O)c1nc2ccccc2s1 | 58% | 
55 | CCCSc1ncccc1C(=O)O | 8.93% | 
56 | COc1ccc(Nc2ncc3c(n2)CCN(C(=O)OC(C)(C)C)C3)cc1 | 10.5% | 
57 | Cc1ccc(-c2ccc(CCC(=O)O)n2-c2ccc(C(N)=O)cc2)cc1 | 3.26% | 
58 | CCc1ccc(Nc2nn3c(=O)c4cc5c(cc4nc3s2)OCO5)cc1 | -22.5% | 
59 | CCCc1nc2sc3c(c2c(=O)n1NC(=O)CCCl)CCCC3 | -14.2% | 
60 | Cc1oc2c(c1C(=O)N1CCOCC1)C(=O)c1ccccc1C2=O | -7.65% | 
61 | Cn1c(=O)cc(OCC(=O)N2CCN(c3ccccc3)CC2)c2ccccc21 | 4.97% | 
62 | CCc1ccc2nc3sc(C(=O)Nc4nnc(CC)s4)c(N)c3cc2c1 |  | 22.4 µM (active)
63 | CCOC(=O)CSC1=Nc2ccccc2C2=NC(CCC(=O)NCc3ccc(F)cc3)C(=O)N12 (stereo not drawn) | 0.348% | 
64 | O=C(c1cnn2c1NC(=C1CC1)C=C2C(F)F)N1CCc2ccccc2C1 | 20.7% | 
65 | Cc1cc(C)c2oc(C(=O)Nc3ccc(S(=O)(=O)N4CCCCCC4)cc3)cc(=O)c2c1 | 5.81% | 
66 | Cc1ccc(C(=O)CC2(O)C(=O)N(CCc3ccccc3)c3ccc(Br)cc32)cc1 (stereo not drawn) | 14.1% | 
67 | CCCCOc1ccc(C(=O)NO)cc1 | 20.2% | 
68 | CCOC(=O)CNC(=O)c1cc2c(=O)n3cccc(C)c3nc2s1 | 5.79% | 
69 | OC[C@H]1O[C@@H](n2cnc3c(N[C@H]4CC5CCC4C5)ncnc32)[C@H](O)[C@@H]1O (stereo partly drawn) | -2.71% [at 58.9 µM] | 
70 | O=C(COC(=O)c1ccccc1O)NCc1ccco1 |  | 35.5 µM (active)
71 | CCc1nnc(NC(=O)C2CCCN2S(=O)(=O)c2ccccc2)s1 (stereo not drawn) | -7.41% | 
72 | CC1=C(C(=O)OCc2ccc(C)cc2)C(c2ccccc2Cl)CC(=O)N1 (stereo not drawn) | 0.135% | 
73 | COc1ccc(OC)c(NC(=O)CN2CCCN(Cc3cc(C)ccc3C)S2(=O)=O)c1 | 6.44% | 
74 | COc1ccc(OC)c2sc(N3CCN(C(=O)C4COc5ccccc5O4)CC3)nc12 (stereo not drawn) | 11.7% | 
75 | Cc1cccn2c(=O)c(/C=C(\C#N)S(=O)(=O)c3ccc(Cl)cc3)c(N3CCC(C(N)=O)CC3)nc12 | -8.99% | 

Row | Structure (SMILES) | activity, negative = inhibition | Potency
76 | Cc1csc[n+]1CCC1CCCCC1 | 42.3% | 
77 | Cc1noc(C)c1S(=O)(=O)Nc1ccc(C(=O)O)cc1 | -10.9% | 
78 | COc1ccccc1NC(=O)Cn1cnc2ccc(S(=O)(=O)N3CCC(C)CC3)cc2c1=O | 2.42% | 
79 | COc1ccc(/C=C/C(=O)OCC(=O)NC2CCCCCC2)cc1OC |  | 89.1 µM (active)
80 | COc1ccccc1CNC(=O)Cn1nc(C)c2nn(-c3ccc(Cl)cc3)c(C)c2c1=O | 19.7% | 
81 | CCCC12CN3CC(C)(CN(C1)C3c1ccccc1Cl)C2=O (stereo not drawn) | -15.2% | 
82 | Cc1ccc(C=O)cc1Cl | 27.8% | 
83 | COCCCNC(=O)Cc1ccc(-n2c(C)nc3cccnc32)cc1 | -18.4% | 
84 | COc1cc(NC(=O)CSc2nc3nc(C)c(Cc4ccc(C)cc4)c(C)n3n2)cc(OC)c1OC | 14.9% | 
85 | CCOc1ccc(CNC(=O)C2CCCN(S(=O)(=O)N(CC)c3ccc(OCC)cc3)C2)cc1 (stereo not drawn) | -9.13% | 
86 | COc1ccc(-c2nc3sc(CCNS(=O)(=O)c4ccc(F)c(C)c4)c(C)n3n2)cc1 | 12.4% | 
87 | COc1cc(NS(=O)(=O)c2ccc3c(c2)OCC(C(=O)N2CCCC2)O3)cc(OC)c1 (stereo not drawn) | 8.22% | 
88 | C1=C(N2CCOCC2)/C(=C/c2nc3ccccc3[nH]2)CC1 |  | 14.1 µM (active)
89 | Cc1ccn2c(=O)nc(SCC(=O)NCc3ccc4c(c3)OCO4)nc2c1 |  | 44.7 µM (active)
90 | COc1cc2c(cc1OC)C(COc1ccc(F)cc1)N(C(=O)c1ccccc1F)CC2 (stereo not drawn) | 3.48% | 
91 | COc1ccc(Cn2c(=O)[nH]c3cc(C(=O)N4CCN(C(=O)c5ccco5)CC4)ccc3c2=O)cc1 | 36.2% | 
92 | CCc1nn(CC(=O)N2CCN(CC)CC2)c(=O)c2cccn12 | -19.7% | 
93 | CCc1nc2nc(C)cc(Nc3ccc(F)c(Cl)c3)n2n1 | 22.8% | 
94 | O=C(COC(=O)c1cc(=O)[nH]c2ccccc12)Nc1nc(-c2cccc(Br)c2)cs1 | 150% | 
95 | Cc1ccc2ncc(C(=O)Nc3ccc(OC(F)(F)F)cc3)c(=O)n2c1 | -26.3% | 
96 | CC(C)(C)c1ccc(C(=O)NCC(c2ccco2)S(=O)(=O)c2ccc(F)cc2)cc1 (stereo not drawn) | -3.42% | 
97 | Cc1cc(C)c2nc(N3CCC(C(=O)NCCN4CCOCC4)CC3)sc2c1 | 12.1% | 
98 | c1ccc(Cn2nnc3c(N4CCCCC4)ncnc32)cc1 | 47.3% | 
